In PubChem BioAssay:
The source made the active and inactive calls.

Tests used:
[1] = compound effects on differentiated 3T3-L1 adipocyte viability – cell-based, 3T3-L1 adipocytes, calcein-AM fluorescence, 48 h, basal, profiling panel (AID 1163); conditions: 3T3-L1 adipocytes viability, higher = more signal
[2] = compound effects on hepatocellular carcinoma cell viability – HepG2, calcein-AM fluorescence, 48 h, basal, profiling panel (AID 1164); conditions: higher = more signal
[3] = compound effects on multiple myeloma cell viability – MM1S, calcein-AM fluorescence, 48 h, basal, profiling panel (AID 1165); conditions: higher = more signal
[4] = calcein-AM signal in unstimulated myeloma cells – cell-based, calcein-AM fluorescence, 48 h, PK04 Diversity Set, profiling panel (AID 1166); conditions: RPMI8226 myeloma viability, higher = more signal;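 also: cells grown under basal conditions without added stimulus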
[5] = JC-1 mitochondrial signal, unstimulated HepG2 cells – cell-based, JC-1 fluorescence, 24 h, 100 nL compound, profiling panel (AID 1167); conditions: HepG2 mitochondrial potential, higher = more signal
[6] = JC-1 mitochondrial signal, unstimulated adipocytes – cell-based, JC-1 fluorescence, 3T3-L1 adipocytes, 24 h, 100 nL compound, profiling panel (AID 1168); conditions: JC-1 mitochondrial fluorescence, higher = more signal, called active from +8 up or from −8 down
[7] = JC-1 mitochondrial signal, unstimulated myeloma cells – cell-based, JC-1 fluorescence, RPMI8226, 24 h, 100 nL compound, profiling panel (AID 1169); conditions: JC-1 mitochondrial potential fluorescence, higher = more signal
[8] = JC-1 mitochondrial signal, unstimulated MM1S myeloma – cell-based, JC-1 fluorescence, 24 h, 100 nL compound, profiling panel (AID 1170); conditions: MM1S mitochondrial potential, higher = more signal
[9] = resazurin metabolic signal in A549 cells – cell-based, resazurin fluorescence, 24 h, PK04 Diversity Set, profiling panel (AID 1171); conditions: A549 viability, higher = more signal, called active from +8 up or from −8 down
[10] = resazurin metabolic signal in HepG2 cells – cell-based, resazurin fluorescence, 24 h, PK04 Diversity Set, profiling panel (AID 1172); conditions: HepG2 viability, higher = more signal
[11] = budding yeast growth changes without added modifier – OD600, strain BY4716, 24 h, basal condition, primary screen (AID 1173); conditions: S. cerevisiae BY4716 growth, OD600, 24 h; higher = more signal, called active from +8 up or from −8 down
[12] = viability profiling in MM1S myeloma cells – cell-based, resazurin fluorescence, basal, 24 h, PK04 Diversity Set, profiling panel (AID 1174); conditions: higher = more signal, called active from +8 up or from −8 down
[13] = molecular target: Dihydroorotate dehydrogenase (quinone), mitochondrial (Plasmodium falciparum (isolate 3D7)) (UniProt Q08210); experiment: inhibition of P. falciparum DHODH – biochemical, C-terminal His tag, absorbance 600 nm, primary screen (AID 1175); conditions: PfDHODH enzyme, DCIP absorbance 600 nm; higher = more signal, called active from +8 up or from −8 down;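 also: recombinant parasite enzyme with a five histidine tag at its C terminus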
[14] = growth modulation of vineyard yeast isolate – strain RM11-1a, OD600, basal, 24 h, primary screen (AID 1177);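 also: cultures grown under basal conditions with no added stressor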; conditions: S. cerevisiae RM11-1a growth, OD600, 24 h; higher = more signal, called active from +8 up or from −8 down
[15] = growth of efflux-deficient E. coli DRC39 – strain DRC39, OD650, 24 h, E. coli filamentation inducers, primary screen (AID 1178);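 also: growth measured as culture turbidity by optical density at 650 nm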; conditions: E. coli DRC39 acrAB, higher = more signal, called active from +8 up or from −8 down
[16] = growth of efflux-deficient E. coli DRC39 – strain DRC39, OD650, 48 h, E. coli filamentation inducers, primary screen (AID 1179);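 also: screen aims at cell division blockers that make cells filament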; conditions: E. coli DRC39 delta-acrAB growth, higher = more signal, called active from +8 up or from −8 down
[17] = viability profiling in RPMI8226 myeloma cells – cell-based, resazurin fluorescence, basal, 24 h, PK04 Diversity Set, profiling panel (AID 1180); conditions: higher = more signal;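 also: RPMI8826 multiple myeloma cell line at 5000 cells per well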
[18] = molecular target: E3 ubiquitin-protein ligase XIAP (Homo sapiens) (UniProt P98170); experiment: small molecules binding XIAP protein – biophysical, small-molecule microarray, fluorescence 635 nm, primary screen (AID 1181); conditions: higher = more signal;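 also: score merges 667 nm emission and signal to noise over triplicate slides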
[19] = test system: XIP peptide (Xip251-270) binding; experiment: XIP fragment 251-270 binding compounds – biochemical, small-molecule microarray, fluorescence 635/667 nm, 0.1 µg/mL protein, primary screen (AID 1182); conditions: fluorescent protein binding, 635 nm, higher = more signal, called active from +8 up or from −8 down
[20] = test system: XIP peptide (Xip251-270); experiment: compounds binding XIP fragment 251-270 – biochemical, small-molecule microarray, fluorescence 635/667 nm, 0.5 µg/mL protein, primary screen (AID 1183); conditions: fluorescence 635 nm, higher = more signal

Chain of Dihydroorotate dehydrogenase (quinone), mitochondrial (Plasmodium falciparum (isolate 3D7)) (Q08210 whole entry, looked up): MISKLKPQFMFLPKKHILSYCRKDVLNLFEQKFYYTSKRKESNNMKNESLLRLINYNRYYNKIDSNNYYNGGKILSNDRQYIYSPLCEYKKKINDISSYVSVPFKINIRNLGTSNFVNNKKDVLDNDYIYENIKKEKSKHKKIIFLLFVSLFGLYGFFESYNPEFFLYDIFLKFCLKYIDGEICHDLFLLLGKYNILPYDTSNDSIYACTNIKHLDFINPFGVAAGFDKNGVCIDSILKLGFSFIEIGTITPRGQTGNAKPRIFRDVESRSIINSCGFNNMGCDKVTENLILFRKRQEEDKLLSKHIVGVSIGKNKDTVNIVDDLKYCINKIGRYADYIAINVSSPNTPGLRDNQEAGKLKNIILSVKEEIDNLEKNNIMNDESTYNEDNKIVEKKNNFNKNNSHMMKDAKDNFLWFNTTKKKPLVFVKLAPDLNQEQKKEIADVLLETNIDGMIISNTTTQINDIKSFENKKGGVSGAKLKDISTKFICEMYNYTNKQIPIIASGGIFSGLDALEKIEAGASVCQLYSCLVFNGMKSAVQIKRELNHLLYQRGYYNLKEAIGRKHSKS
Chain of E3 ubiquitin-protein ligase XIAP (Homo sapiens) (P98170 whole entry, looked up, the tested form may be a part): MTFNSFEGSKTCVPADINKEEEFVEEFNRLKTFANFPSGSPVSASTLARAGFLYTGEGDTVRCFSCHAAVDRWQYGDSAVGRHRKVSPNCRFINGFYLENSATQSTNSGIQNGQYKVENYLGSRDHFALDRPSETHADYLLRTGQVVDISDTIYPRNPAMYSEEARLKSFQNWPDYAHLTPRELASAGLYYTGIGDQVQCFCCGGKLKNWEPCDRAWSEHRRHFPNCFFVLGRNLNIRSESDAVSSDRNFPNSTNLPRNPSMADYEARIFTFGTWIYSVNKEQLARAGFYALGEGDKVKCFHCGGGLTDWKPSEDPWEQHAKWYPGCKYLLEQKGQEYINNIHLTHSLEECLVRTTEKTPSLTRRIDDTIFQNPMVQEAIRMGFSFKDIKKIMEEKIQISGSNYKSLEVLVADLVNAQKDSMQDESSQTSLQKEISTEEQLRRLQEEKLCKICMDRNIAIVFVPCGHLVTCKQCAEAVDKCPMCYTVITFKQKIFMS

Structure (SMILES)	z-score [1]	z-score [2]	z-score [3]	z-score [4]	z-score [5]	z-score [6]	z-score [7]	z-score [8]	z-score [9]	z-score [10]	z-score [11]	z-score [12]	composite z-score [13]	z-score [14]	z-score [15]	z-score [16]	z-score [17]	composite z-score [18]	composite z-score [19]	composite z-score [20]
CCOC(=O)C[C@H]1[C@H](OC(=O)c2ccc(-c3ccccc3)cc2)[C@@H](NC(=O)C2CCCCC2)c2cc(OCCCO)ccc2N1C(=O)c1ccc2ccccc2n1	1.25	-0.0303	0.881	0.179	2.69	1.82 (inactive)	-0.953	0.717	1.02 (inactive)	1.24	-0.275 (inactive)	1.22 (inactive)	0.478 (inactive)	-1.33 (inactive)	1.56 (inactive)	0.999 (inactive)	0.509	0.158	0.29 (inactive)	0.0417
COc1ccc([Si](C)(C)[C@H]2[C@H](CC(=O)N(CCO)Cc3ccccc3)O[C@@]3(C(=O)N(Cc4ccc(N5CCOC5=O)cc4)c4ccccc43)[C@@H]2C)cc1	1.17	-0.721	-0.931	0.17	1.51	0.647 (inactive)	-1.19	0.188	-1.36 (inactive)	-0.292	-0.693 (inactive)	-1.98 (inactive)	0.374 (inactive)	2.73 (inactive)	1.42 (inactive)	1.29 (inactive)	-2.8	0.144	1.01 (inactive)	0.631
C=CCNC(=O)[C@@H]1[C@H]2C(=O)O[C@H](c3ccccc3)[C@H](c3ccccc3)N2[C@H](c2ccc(O)cc2)[C@@]12C(=O)Nc1ccccc12	2.33	0.869	0.306	-2.6	-0.581	0.889 (inactive)	-0.824	1.31	0.679 (inactive)	-0.696	-0.146 (inactive)	0.634 (inactive)	-0.132 (inactive)	0.87 (inactive)	0.874 (inactive)	0.634 (inactive)	0.812	0.276	0.768 (inactive)	0.888
CO[C@H]1O[C@H](CO)[C@@H](OC(=O)Nc2ccccc2)[C@H](OC(=O)Nc2ccccc2-c2ccccc2)[C@@H]1OC(=O)Nc1ccccc1-c1ccccc1	0.195	-1.35	-1.09	-1.33	-0.629	2.01 (inactive)	-0.947	0.15	-2.22 (inactive)	-0.342	-0.954 (inactive)	-1.15 (inactive)	-1.33 (inactive)	2.16 (inactive)	-0.233 (inactive)	-0.3 (inactive)	-0.447	-0.0988	1.7 (inactive)	0.868
COc1ccc(C#Cc2ccc3c(c2)[C@]2(C(=O)N3)[C@H](c3ccc(O)cc3)N3[C@H](c4ccccc4)[C@H](c4ccccc4)OC(=O)[C@H]3[C@@H]2C(N)=O)cc1	1.39	-4.79	-3.41	-4.61	-2.81	-0.0696 (inactive)	-1.32	-1.66	-1.62 (inactive)	-0.424	-0.379 (inactive)	-6.51 (inactive)	0.255 (inactive)	1.47 (inactive)	0.277 (inactive)	0.464 (inactive)	-6.8	0.237	0.0982 (inactive)	0.542
C=CCN1C(=O)[C@@]2(O[C@@H](CCn3cc(CCO)nn3)[C@H]([Si](C)(C)c3ccc(OC)cc3)[C@H]2C)c2cc(N3C(=O)c4cccc5cccc3c45)ccc21	0.0493	-4.79	-2.73	-4.46	-2.84	1.32 (inactive)	-1.15	-2.09	-5.51 (inactive)	-6.41	-1.2 (inactive)	-9.06 (active)	-0.0753 (inactive)	1.19 (inactive)	2.37 (inactive)	2.05 (inactive)	-6.23	0.137	0.254 (inactive)	0.339
CC(C)C(=C=CC[C@H](O)c1ccc(OCCO)cc1)C[C@H](O)COCc1ccccc1	0.475	-0.822	-3.38	-3.77	0.296	0.371 (inactive)	-0.625	-1.36	0.515 (inactive)	0.657	-3.15 (inactive)	-1.83 (inactive)	-1.09 (inactive)	1.04 (inactive)	1.35 (inactive)	0.883 (inactive)	-0.0676	-0.0233	0.941 (inactive)	0.0727
COc1ccc([Si](C)(C)[C@@H]2[C@@H](CC(=O)N3CCC[C@H]3CO)O[C@]3(C(=O)N(Cc4ccc(N5CCC5=O)cc4)c4ccccc43)[C@H]2C)cc1	0.592	-3.27	-2.7	-4.39	-1.56	1.28 (inactive)	-1.18	-1.66	-1.99 (inactive)	-1.43	-1.17 (inactive)	-2.01 (inactive)	-2.42 (inactive)	0.613 (inactive)	1.34 (inactive)	1.2 (inactive)	-5.16	-0.117	1.15 (inactive)	0.713
COC(=O)C1=CC(CCCO)=CC(C2CC2)N(Cc2cc3c(cc2Br)OCO3)C=C1C(=O)OC (stereo not given)	1.19	0.489	0.0635	0.627	1.1	0.857 (inactive)	-0.147	1.28	0.565 (inactive)	0.365	-1.81 (inactive)	1.06 (inactive)	-0.509 (inactive)	-0.847 (inactive)	0.489 (inactive)	-0.0093 (inactive)	1.45	0.295	1.68 (inactive)	0.0315
